Calls of active or inactive are those of the source.
Key:
[1] = molecular target: Albumin (Bos taurus) (UniProt P02769); assay: compounds binding labelled BSA control protein – biochemical, small-molecule microarray, Alexa647 label, 635/667 nm fluorescence, artefact control for SMM control protein annotation, profiling panel (AID 1118); details: BSA-A647 binding, fluorescence 635 nm, higher = more signal;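 also: score merges 667 nm emission intensity and signal-to-noise per printed compound spot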
[2] = probe aXIP binding to arrayed compounds – biochemical, NeuroSMM set, 635/667 nm fluorescence, primary screen (AID 1119); details: small-molecule microarray, higher = more signal, called active from +8 up or from −8 down;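 also: probe is the protein aXip251-270 applied at 1 µg/mL to compound-printed slides; binding of probe to printed compounds measured as 667 nm fluorescence plus signal to noise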
[3] = probe aNOTCH3 binding on compound microarray – biochemical, small-molecule microarray, 635/667 nm fluorescence, primary screen (AID 1120); details: higher = more signal;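 also: probe is a biotin-tagged antibody raised against NOTCH3 rather than NOTCH3 protein; score merges spot fluorescence near 667 nm with spot signal to noise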
[4] = probe aNOTCH2 binding on compound microarray – biochemical, small-molecule microarray, 635/667 nm fluorescence, primary screen (AID 1121); details: higher = more signal;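 also: score merges feature fluorescence read at 667 nm with its signal to noise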
[5] = molecular target: Carbonic anhydrase 2 (Homo sapiens) (UniProt P00918); assay: compounds binding carbonic anhydrase 2 – biochemical, small-molecule microarray, Alexa647-labelled CAII, profiling panel (AID 1122); details: CAII-A647 binding fluorescence, higher = more signal
[6] = COS7 lysate on small-molecule microarray, probe aHis, 635 nm (AID 1123); details: COS7 cell lysate, fluorescence, higher = more signal;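 also: z-score combines 667nm fluorescence intensity with signal-to-noise per printed compound spot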
[7] = probe aLAP1 signal on lysate-treated microarray – cell lysate, small-molecule microarray, COS7 lysate, primary screen (AID 1124); details: probe aLAP1, fluorescence, higher = more signal;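 also: lysate comes from COS7 cells expressing LAP1 and is applied at 0.3 µg/mL; score merges spot fluorescence near 667 nm with signal-to-noise over triplicate slides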
[8] = test system: Sam68 (KHDRBS1); assay: compounds binding KHDRBS1 protein – biochemical, small-molecule microarray, 635 nm fluorescence, primary screen (AID 1125); details: higher = more signal;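 also: score merges 667 nm channel intensity with signal to noise over triplicate slides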
[9] = test system: Chordin-like protein 2 (CHRDL2); assay: compounds binding chordin-like 2 – biochemical, small-molecule microarray, 635 nm fluorescence, primary screen (AID 1126); details: fluorescence 635 nm, higher = more signal;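 also: printed compound slides probed with Chrdl2 protein at 4 µg/mL for 1 h at 4 C; score merges 667 nm emission intensity with signal to noise over three replicate slides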
[10] = molecular target: Concanavalin-A (Canavalia ensiformis) (UniProt P02866); assay: compounds binding concanavalin A lectin – biochemical, small-molecule microarray, Alexa647 label, 635 nm, artefact control for SMM control protein annotation, primary screen (AID 1127); details: ConA-A647 binding fluorescence, higher = more signal;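 also: z combines 667 nm emission intensity with signal-to-noise across three replicate slides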
Sequence of Concanavalin-A (Canavalia ensiformis) (P02866 whole entry, looked up): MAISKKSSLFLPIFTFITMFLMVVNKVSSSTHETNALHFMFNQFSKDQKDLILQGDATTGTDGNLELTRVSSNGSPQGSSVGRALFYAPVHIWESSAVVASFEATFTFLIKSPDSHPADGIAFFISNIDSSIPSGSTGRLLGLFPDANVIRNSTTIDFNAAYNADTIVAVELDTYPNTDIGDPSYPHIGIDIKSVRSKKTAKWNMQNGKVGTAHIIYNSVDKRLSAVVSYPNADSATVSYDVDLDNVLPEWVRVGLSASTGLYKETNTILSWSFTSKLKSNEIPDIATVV

Sequence of Albumin (Bos taurus) (P02769 whole entry, looked up): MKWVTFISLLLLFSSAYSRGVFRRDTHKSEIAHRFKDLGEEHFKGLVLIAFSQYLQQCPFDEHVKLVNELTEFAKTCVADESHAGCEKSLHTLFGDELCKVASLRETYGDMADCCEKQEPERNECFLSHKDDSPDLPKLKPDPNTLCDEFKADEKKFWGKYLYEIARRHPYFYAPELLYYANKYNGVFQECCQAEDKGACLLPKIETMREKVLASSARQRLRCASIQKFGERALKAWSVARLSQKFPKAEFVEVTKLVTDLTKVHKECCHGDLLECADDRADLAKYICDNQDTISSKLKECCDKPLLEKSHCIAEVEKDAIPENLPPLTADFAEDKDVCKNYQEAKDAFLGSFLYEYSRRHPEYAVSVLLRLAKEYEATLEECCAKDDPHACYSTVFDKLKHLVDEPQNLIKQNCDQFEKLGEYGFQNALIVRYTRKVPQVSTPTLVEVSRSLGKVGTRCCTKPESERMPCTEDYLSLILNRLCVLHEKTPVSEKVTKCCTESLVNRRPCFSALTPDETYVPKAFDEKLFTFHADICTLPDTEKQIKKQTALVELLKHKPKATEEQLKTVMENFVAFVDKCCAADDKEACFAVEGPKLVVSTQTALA

Structure (SMILES) | composite z-score [1] | composite Z-score [2] | composite z-score [3] | composite z-score [4] | composite z-score [5] | composite z-score [6] | composite z-score [7] | composite z-score [8] | composite z-score [9] | composite z-score [10]
CO[C@@H]1COC(=O)CC=C[C@@H](C)[C@@H]2C=C[C@H](O)[C@@H](COC(=O)CCC[C@H]1C)O2 | -0.203 | 0.135 (inactive) | 0.0319 | -0.184 | -0.455 | -1.2 | 0.0206 | 0.0503 | 1.3 | -0.239
C[C@@H]1CC[C@H]2C(=O)O[C@H](COc3ccc(C(C)(C)C)cc3)CN2[C@H]1c1ccc(Br)cc1 | 0.673 | 0.458 (inactive) | -0.0716 | 0.0776 | -0.113 | -0.231 | 0.157 | -0.734 | 0.0828 | -0.212
COc1ccc(O[C@@H]2[C@H](O)CO[C@H]2C=CC#Cc2ccccc2)cc1 | -0.0002 | 0.497 (inactive) | -0.166 | -0.171 | 0.177 | 0.297 | 0.0594 | -0.016 | 0.229 | -0.301
COc1ccc(COC(=O)NN=C2C[C@@H](O)[C@@H](O)[C@@H]3[C@@H]4C(=O)N(Cc5ccc6c(c5)OCO6)C(=O)[C@@H]4CC[C@@H]23)cc1 | -0.152 | -0.463 (inactive) | 0.218 | 0.015 | -0.244 | 0.115 | 0.616 | -0.395 | -0.54 | -1.3
CO[C@H]1COC(=O)[C@H](C)COC(=O)CC=C[C@@H](C)[C@H](OC)COC(=O)CC=C[C@@H]1C | -0.991 | -0.222 (inactive) | -0.132 | -0.164 | -0.405 | -0.602 | -0.142 | -0.0288 | 1.4 | 0.184
O=C1C2C=CC(C(O)c3ccc([N+](=O)[O-])cc3)N(Nc3ccc([N+](=O)[O-])cc3)C2C(=O)N1c1ccccc1 (stereo not given) | 0.921 | 0.373 (inactive) | 0.351 | 0.0518 | 0.661 | 2.71 | 0.789 | 1.29 | -0.256 | 1.19
C[C@@H]1C=CCC(=O)OC[C@H](C)C(=O)N2CCC[C@H]2C(=O)OC1 | -0.12 | 0.608 (inactive) | -0.143 | -0.0338 | -0.0527 | -0.0199 | 0.0742 | 1.14 | 1.58 | 0.182
CC(=O)OC[C@H]1O[C@@H](ON=C(C)CCN2CCc3nc(-c4ccccc4)c(-c4ccccc4)cc3C2)[C@H](OC(C)=O)[C@@H](OC(C)=O)[C@@H]1OC(C)=O | 0.507 | -0.0295 (inactive) | 0.12 | -0.156 | 0.16 | 0.614 | 0.717 | 1.3 | 0.346 | 0.878
O=C1[C@H]2[C@H]3[C@H](O)[C@H](O)CC(=NO[C@@H]4O[C@H](CO)[C@@H](O)[C@H](O)[C@H]4O)[C@@H]3CC[C@H]2C(=O)N1Cc1ccccc1 | -0.0679 | 0.0769 (inactive) | 0.0744 | -0.0623 | -0.568 | -0.658 | 0.0054 | 0.64 | -0.293 | -0.664
CCCC[C@@H](O)C1=C(C)C[C@H]2C(=O)N(Cc3ccccc3)C(=O)[C@H]2[C@H]1CO | 0.0852 | -0.041 (inactive) | -0.0175 | -0.133 | -0.215 | -0.377 | 0.0292 | 0.241 | 0.538 | 0.321
COCCOC(=O)N1C(=O)[C@@]2(c3cc(C#Cc4ccc(OC)cc4)ccc31)[C@H](C(=O)N1CCN(c3ncccn3)CC1)[C@H]1C(=O)O[C@H](c3ccccc3)[C@H](c3ccccc3)N1[C@@H]2c1ccc(OCCO)cc1 | -0.447 | 0.549 (inactive) | 0.311 | 0.0966 | 0.31 | 1.1 | 0.634 | 0.556 | 0.792 | 1.08
CC(CCN1CCc2nc(-c3ccccc3)c(-c3ccccc3)cc2C1)=NOC[C@@H](C)[C@H](OCc1ccccc1)C(C)C | 0.474 | -0.193 (inactive) | 0.0375 | -0.177 | -0.0642 | 0.271 | -0.2 | -1.19 | -1.11 | -0.198
C=CCOC(=O)[C@H]1[C@@H]2C(=O)O[C@@H](c3ccccc3)[C@@H](c3ccccc3)N2[C@@H](c2ccc(OCCOC(=O)[C@H]3C[C@H]4C(=O)N[C@@H](Cc5ccccc5)C(=O)N4[C@H]3c3ccc(O)cc3)cc2)[C@]12C(=O)Nc1ccccc12 | -0.757 | 0.89 (inactive) | -0.0932 | -0.131 | 0.553 | 1.71 | 0.832 | 1.31 | 1.38 | 1.16
N#Cc1ccc(NN2C(C(O)c3cc(C(F)(F)F)cc(C(F)(F)F)c3)C=CC3C(=O)N(c4ccccc4)C(=O)C32)cc1 (stereo not given) | 0.996 | 0.239 (inactive) | 0.425 | 0.0388 | 0.612 | 2.82 | 0.557 | 1.33 | -0.904 | 1.19
C=C(/C(=C/C[C@@H](OC(=O)c1ccncc1)c1ccc(OCCO)cc1)c1cnc2ccccc2c1)C(C)C | 0.155 | -0.128 (inactive) | 0.201 | -0.134 | 0.675 | -0.842 | 0.727 | 1.22 | 0.952 | 1.08
N#Cc1ccc(NN2C(C(O)c3cccc4ccccc34)C=CC3C(=O)N(c4ccccc4)C(=O)C32)cc1 (stereo not given) | 0.595 | 0.544 (inactive) | 0.479 | 0.0687 | 0.696 | 2.82 | 0.599 | 1.31 | -0.0989 | 0.926
